35 compounds from PubChem BioAssay (EPA / NIEHS) can be followed below.

Inconclusive results are not listed. Activity calls are given as the source filed them. Rule for the calls: active = hit-call score of the fitted dose curve at least 0.9, where 1 is the maximum; inconclusive = response in the unintended direction; inactive = score below 0.9.

Read-out in this test: xenobiotic metabolism (CYP2C9), CYP2C9 (gene 1559)
The test can be described thus: CLD_CYP2C9_6hr: CellzDirect (CLD) Gene Expression Assay for xenobiotic metabolism (CYP2C9) at 6 hours (AID 2283664). The procedure: CLD_6hr is a cell-based, multiplexed-readout assay that uses hepatocyte, a human liver primary cell, with measurements taken at 6 hours after chemical dosing in a 96-well plate.CLD_CYP2C9_6hr is one of 16 assay component(s) measured or calculated from the CLD_6hr assay. It is designed to make measurements of mRNA induction, a form of inducible reporter, as detected with chemiluminescence signals by Quantitative Nuclease Protection Assay (qNPA) technology.Data from the assay component CLD_CYP2C9_6hr was analyzed at the endpoint, CLD_CYP2C9_6hr, in the positive analysis fitting direction relative to DMSO as the negative control and baseline of activity. Using a type of inducible reporter, gain-of-signal activity can be used to understand changes in the reporter gene as they relate to the gene CYP2C9. Furthermore, this assay endpoint can be referred to as a primary readout. To generalize the intended target to other relatable targets, this assay endpoint is annotated to the cyp intended target family, where subfamily is xenobiotic metabolism.
Human hepatocyte cultures were treated daily for two consecutive days with fresh dosing solutions containing appropriate concentrations of the 320 ToxCast chemicals (chemical identities were blinded to CellzDirect and other ToxCast collaborators), vehicle control (0.2% DMSO), and positive control inducers as summarized in Table 1. Due to the large number of treatment groups and chemicals examined, the ToxCast chemicals were divided into two groups (spanning two independent cultures of hepatocytes from separate donor preparations (Hu778: ToxCast plates 1 and 2; Hu776: ToxCast plates 3 and 4). Each preparation of human hepatocyte cultures was treated with respective vehicle control, medium only control, set of six positive controls/reference chemicals for the five hepatic receptor pathways, and a subset of eight of the ToxCast chemicals (indoxacarb, pyrithiobac-sodium, norflurazon, cyhalofop-butyl, methomyl, thiram, acetochlor, and propiconazole). These replicate data, coupled with internal replicates designed within the blinded ToxCast chemical library, provided additional data to evaluate interindividual differences between hepatocyte preparations and their potential impact on chemical profiles.Cell morphology and integrity were evaluated using phase-contrast microscopy as an indicator of hepatocyte cell health (Tyson & Green, 1987). Cultures for each treatment group (i.e., media, vehicle [0.2% DMSO], positive control inducers [multiple concentrations], and the ToxCast chemicals [multiple concentrations]) were observed and cell morphology was assessed relative to vehicle control cultures at each harvest time point (0, 6, 24, or 48 h). […] Images were evaluated at the conclusion of the study to assess changes in cell integrity and account for the effects of chemical exposure on uncharacteristic changes in concentration-dependent gene expression profiles. The results from these determinations of apparent cytotoxicity were annotated (yes/no) alongside the corresponding qNPA data for reference.At the conclusion of each treatment period, hepatocyte cultures (96-well) were washed with 1 volume of HBSS, lysed by addition of 25 ul ArrayPlate lysis buffer (HTG, Tucson, AZ), and 70 ul/well of Denaturation Oil, denatured by incubation at 95C for 10 min, and frozen at approximately -70C until analysis by nuclease protection assay (qNPA) (Roberts et al., 2007). For qNPA analysis, cell lysates were thawed at 50C for approximately 30 min, qNPA probes were added, and samples were incubated at 95C for 10 min to begin the detection process by denaturing the target RNA, dissociating the duplexes and secondary structure hybridization. At the conclusion of the hybridization period, S1 nuclease reagent was added to each sample to digest all nonprotected nucleotides at 50C for 60-90 min. […]
Turning to `CS(=O)(=O)c1ccc(C(=O)C2C(=O)CCCC2=O)c([N+](=O)[O-])c1`, the compound was classed as inactive. `COCC(=O)N(c1c(C)cccc1C)C(C)C(=O)OC` (stereo not given): the call was inactive. In the case of `COP(=O)(OC)O/C(C)=C/C(=O)N(C)C` it was “inactive”; in that of `CC(C)N1C(=O)N(c2ccccc2)CSC1=NC(C)(C)C`, “inactive”. For `O=C(O)c1c(Cl)ccc2cc(Cl)cnc12`, the result was inactive. With `COc1cc(OC)nc(NC(=O)NS(=O)(=O)c2ncccc2OCC(F)(F)F)n1`, the compound was called inactive. With `CN=C=S` the entry was “inactive”.

As for `CCNP(=S)(OC)O/C(C)=C/C(=O)OC(C)C` (stereo not given), the result was inactive. Take `CCOP(=S)(OCC)Oc1nc(Cl)n(C(C)C)n1`: the call was inactive.

Take `CO/N=C(/C1=NOCCO1)c1ccccc1Oc1ncnc(Oc2ccccc2Cl)c1F`: the call was inactive. As for `COC(=O)NS(=O)(=O)c1ccc(N)cc1`, the result was inactive.

As for `Cc1ccc(N=CN(C)C=Nc2ccc(C)cc2C)c(C)c1`, the compound was classed as inactive.

On to `Cc1nc(N(C)C)nc(OC(=O)N(C)C)c1C`, for which the outcome was inactive. `CCNC(=O)NC(=O)C(C#N)=NOC`: the compound was classed as inactive. In the case of `CC1(C)CCC(=Cc2ccc(Cl)cc2)C1(O)Cn1cncn1` (stereo not given) it was “inactive”; in that of `CC(C)N1C(=O)c2ccccc2NS1(=O)=O`, “inactive”. In the case of `CCOc1nc(C(Cl)(Cl)Cl)ns1` it was “inactive”; in that of `COc1cc(Cl)c(OC)cc1Cl`, “inactive”. With `Nc1c(Cl)c(F)nc(OCC(=O)O)c1Cl`, the compound was called inactive. In the case of `O=C1C2CC=CCC2C(=O)N1SC(Cl)(Cl)Cl` (stereo not given) it was “inactive”; in that of `CCCCC(C#N)(Cn1cncn1)c1ccc(Cl)cc1` (stereo not given), “inactive”; in that of `CCC(C)n1c(=O)[nH]c(C)c(Br)c1=O` (stereo not given), “inactive”. In the case of `CCOP(=O)(OCC)Oc1nc(Cl)c(Cl)cc1Cl` it was “inactive”; in that of `CS(=O)(=O)c1cc(C(F)(F)F)ccc1C(=O)c1cnoc1C1CC1`, “inactive”. Take `CC(C)=CC1C(C(=O)OCc2coc(Cc3ccccc3)c2)C1(C)C` (stereo not given): the compound was called inactive. With `C=CCOC(=O)C(C)(C)OC(=O)c1cc(-n2c(=O)cc(C(F)(F)F)n(C)c2=O)ccc1Cl` the entry was “inactive”. With `Nc1c(Cl)c(Cl)nc(C(=O)O)c1Cl` the entry was “inactive”; with `OC(c1ccc(Cl)cc1)(c1ccc(Cl)cc1)C(Cl)(Cl)Cl`, “inactive”; with `CSC(=O)c1c(C(F)F)nc(C(F)(F)F)c(C(=O)SC)c1CC(C)C`, “inactive”. In the case of `COCC(C)N(C(=O)CCl)c1c(C)csc1C` (stereo not given) it was “inactive”. Turning to `CCOc1nc(F)cc2nc(S(=O)(=O)Nc3c(Cl)cccc3Cl)nn12`, the call was inactive. In the case of `COc1ccc(-c2ccccc2)cc1NNC(=O)OC(C)C` it was “inactive”; in that of `N#Cc1c(Cl)cccc1Cl`, “inactive”. As to `N#Cc1c[nH]cc1-c1cccc2c1OC(F)(F)O2`, the call was inactive. In the case of `CC1(C)C(C(=O)OC(C#N)c2cccc(Oc3ccccc3)c2)C1(C)C` (stereo not given), the call was inactive.
